Measurements taken from PubChem BioAssay (NCATS).
Active and inactive are the calls of the source.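 Rule for the calls: active = compounds whose dose series gives a full or clear partial fitted curve of increased nuclear translocation; inconclusive = weak partial curve or effect only at the top dose; inactive = no dose-dependent translocation response.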

Molecular target: Glucocorticoid receptor (Homo sapiens) (UniProt P04150)
Assay: GR-GFP Redistribution (AID 450)
Details: U2OS GR-GFP nuclear translocation, laser cytometry, 2 h; series mostly up to 20.6 µM
Potency is the fitted concentration of half-maximal effect.

Sequence of Glucocorticoid receptor (Homo sapiens) (P04150 whole entry, looked up): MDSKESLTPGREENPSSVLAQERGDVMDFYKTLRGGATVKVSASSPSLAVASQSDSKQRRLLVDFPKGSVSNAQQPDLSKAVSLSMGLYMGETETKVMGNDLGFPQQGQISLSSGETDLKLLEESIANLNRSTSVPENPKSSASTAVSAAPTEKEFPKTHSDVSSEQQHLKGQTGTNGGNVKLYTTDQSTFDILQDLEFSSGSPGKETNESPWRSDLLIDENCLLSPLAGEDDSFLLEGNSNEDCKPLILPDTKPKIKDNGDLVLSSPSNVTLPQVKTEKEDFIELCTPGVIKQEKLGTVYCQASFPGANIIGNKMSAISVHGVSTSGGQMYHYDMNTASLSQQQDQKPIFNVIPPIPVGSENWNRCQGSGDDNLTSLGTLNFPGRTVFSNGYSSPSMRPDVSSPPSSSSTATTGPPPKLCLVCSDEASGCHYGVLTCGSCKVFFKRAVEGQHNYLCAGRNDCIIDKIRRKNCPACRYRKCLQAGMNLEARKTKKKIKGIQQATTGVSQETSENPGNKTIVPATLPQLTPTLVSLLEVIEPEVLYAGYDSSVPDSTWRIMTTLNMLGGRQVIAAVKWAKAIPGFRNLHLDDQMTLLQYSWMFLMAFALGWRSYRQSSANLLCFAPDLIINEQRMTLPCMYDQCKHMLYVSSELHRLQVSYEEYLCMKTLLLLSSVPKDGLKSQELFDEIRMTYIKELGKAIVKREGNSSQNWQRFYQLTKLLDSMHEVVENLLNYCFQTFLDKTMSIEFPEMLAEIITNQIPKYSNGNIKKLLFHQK

Potency, inactive:
N#Cc1c(N)nc(SCc2ccccn2)c(C#N)c1-c1cccs1 > 20.6 µM
COc1cccc(C(=O)Nc2ccc(-c3nnc(-c4ccco4)o3)cc2)c1 > 20.6 µM
N#CC(C(=O)NC1CC1)c1nc2ccccc2nc1N1CCN(C/C=C/c2ccccc2)CC1 (stereo not given) > 20.6 µM
Cc1ccc(N2C(=O)c3sc4nnc(C)c(=O)n4c3C2=O)cc1 > 20.6 µM
COc1ccc(C(=O)c2sc(NC(C)C)nc2N)cc1OC > 20.6 µM
N#CC1=C(N)NC(SCc2ccc(Cl)cc2)=C(C#N)C12CCCCC2 > 20.6 µM
CCCOC(=O)CSC1=C(C#N)C(c2ccccc2OCC)C(C#N)C(=O)N1 (stereo not given) > 20.6 µM
COC(=O)c1ccc(C2/C(=C(\O)c3ccc(OC)c(C)c3)C(=O)C(=O)N2c2cc(C)on2)cc1 (stereo not given) > 20.6 µM
CCc1cc2c(=O)c(-c3nc4ccccc4[nH]3)coc2cc1OC(=O)N1CCOCC1 > 20.6 µM
Fc1ccc2[nH]c3c(N4CCN(Cc5ccc6c(c5)OCO6)CC4)ncnc3c2c1 > 20.6 µM
C=CCn1c(SCC(=O)c2ccc(NS(=O)(=O)c3ccccc3)cc2)nnc1-c1cccs1 > 20.6 µM
CCCCSc1nc(N)c(C#N)c(-c2cccs2)c1C#N > 20.6 µM
COc1cccc(-c2nc(NC(C)C)c3ccccc3n2)c1O > 20.6 µM
N#Cc1nc(-c2cccs2)oc1NCc1ccc2c(c1)OCO2 > 20.6 µM
CSc1nc(N)nc(SCC(=O)C23CC4CC(CC(C4)C2)C3)c1C#N > 20.6 µM
CCOc1cccc(-c2nnc3sc(C4CCCCC4)nn23)c1 > 20.6 µM
Oc1c(Cl)cc(Cl)cc1CNc1ccc(Br)cn1 > 20.6 µM
Nc1nonc1C(=O)NCCN=Cc1cc(Cc2ccccc2)cc(Br)c1O > 20.6 µM
Cn1c(NCC(O)c2ccccc2)nc2c1c(=O)n(Cc1ccc(Cl)c(Cl)c1)c(=O)n2C (stereo not given) > 20.6 µM
Cc1ccccc1N1C(=O)CC(Sc2nnc(-c3ccccc3)o2)C1=O (stereo not given) > 20.6 µM
Cc1ccc2[nH]c3c(N4CCN(Cc5ccccc5)CC4)ncnc3c2c1 > 20.6 µM
N#Cc1nc(-c2ccccc2Cl)oc1N1CCCCC1 > 20.6 µM
Cn1c(N2CCN(c3ccccn3)CC2)nc2c1c(=O)n(Cc1ccc(Cl)cc1)c(=O)n2C > 20.6 µM
Cc1oc2cc(O)ccc2c(=O)c1-c1cnn(-c2ccccc2)c1 > 20.6 µM
Cc1ccc(C2C3CN(C(C)C)CC=C3C(C#N)=C(N)C2(C#N)C#N)cc1 (stereo not given) > 20.6 µM
COc1ccc2[nH]c3c(N4CCN(Cc5ccc6c(c5)OCO6)CC4)ncnc3c2c1 > 20.6 µM
COc1ccccc1N=Cc1nc(-c2ccccc2)oc1OC(C)=O > 20.6 µM
OC1(c2cccc(C(F)(F)F)c2)CCN(c2ncnc3c2[nH]c2ccccc23)CC1 > 20.6 µM
O=C(Nc1ccc(N2CCN(C(=O)c3ccccc3)CC2)c(Cl)c1)c1ccc(Br)o1 > 20.6 µM
c1ccc2c(c1)CCN(c1ncnc3c1[nH]c1ccccc13)C2 > 20.6 µM
O=C(NCc1ccccn1)c1coc(=O)c(Br)c1 > 20.6 µM
Cc1cc(C)n(S(=O)(=O)/C=C/c2ccccc2)n1 > 20.6 µM
Cc1csc(NC(=O)CSc2nsc(SCC(=O)Nc3nc(C)cs3)c2C#N)n1 > 20.6 µM
Cc1ccc(S(=O)(=O)N2CCN(c3nc(C(C)C)c4c(c3C#N)CC(C)(C)OC4)CC2)cc1 > 20.6 µM
Cn1c(NCc2ccco2)nc2c1c(=O)n(Cc1ccc(Cl)c(Cl)c1)c(=O)n2C > 20.6 µM
CN1CCc2c(sc3ncn4nc(-c5ccccc5O)nc4c23)C1 > 20.6 µM
COc1ccc(-c2nn(C)c(=O)c3ccccc23)cc1NS(C)(=O)=O > 20.6 µM
N#C/C(=C\N1CCN(Cc2ccc3c(c2)OCO3)CC1)c1nc2ccccc2s1 > 20.6 µM
O=C1CC(N(O)C2CC(=O)N(Cc3ccccc3)C2=O)C(=O)N1Cc1ccccc1 (stereo not given) > 20.6 µM
O=c1c(-c2ccc3c(c2)OCCO3)c(C(F)(F)F)oc2cc(O)cc(O)c12 > 20.6 µM
